Results taken from PubChem BioAssay (NCI).
This is part of a sample that, as a whole, favours compounds with a hit. Of some 83,000 tested, about 20% had one in any assay.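 Plates (96-well) were seeded with cells, treated with compound at one concentration, and incubated for 48 hours before percent growth was determined.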 A number with no mark means an inactive call. Active and inactive are the calls of the source. The calls were made as follows: active = growth percent below 10; inactive = the rest.

System: CAKI-1 renal
Test: NCI-60 one-dose screen, 48 h (100 = growth as untreated, 0 = no growth, -100 = all killed)
Conditions: 10 µM

SMILES	growth
O=C(N/N=C/c1cc([N+](=O)[O-])ccc1O)c1cccc2ccccc12	19.9%
COc1cc(Cc2cc(-c3ccccc3)n[nH]c2=O)cc(OC)c1OC	64.6%
CC(=O)N[C@H](C(=O)N[C@@H](CCCNC(=N)N)C(=O)N[C@@H](CCCCN)C(=O)N[C@@H](CCCNC(=N)N)C(=O)N[C@]1(C)CCCCCC/C=C\CCC[C@@](C)(C(=O)N[C@@H](CCCNC(=N)N)C(=O)N[C@@H](CCC(=O)O)C(=O)N[C@@H](CC(C)C)C(=O)N[C@H](C(=O)N[C@@H](CCC(=O)O)C(N)=O)C(C)C)NC(=O)[C@H](CCC(N)=O)NC(=O)[C@H](CC(C)C)NC(=O)[C@H](CC(C)C)NC(=O)[C@H](CCCNC(=N)N)NC(=O)[C@H](CCCNC(=N)N)NC(=O)[C@H](CC(C)C)NC1=O)C(C)C	16.1%
Cc1ccc(/C=C2/C(=O)N(C)c3ccc(S(=O)(=O)Nc4ccc(C(C)(C)C)cc4)cc32)s1	45%
O=C(CCn1cnc2c(cc(-c3ccccc3)n2-c2ccccc2)c1=O)Nc1ccc(F)cc1	97.1%
CC(C)(C)OC(=O)CN1CCc2c(sc3ncnc(N/N=C/c4cccc5ccccc45)c23)C1	35.1%
CCn1c(SCc2ccc(C)cc2)nnc1-c1nn(-c2ccc(Cl)cc2Cl)c(-c2ccc(Cl)cc2)c1C	40.5%
Cc1c[nH]c(=O)n(Cc2nnc(CCC(=O)c3nc4ccccc4[nH]3)o2)c1=O	63.5%
CCCCN(CCCC)C(=O)[C@H](CC)[C@@H]1CC[C@@H](C)[C@@H]([C@H](C)[C@@H](O)[C@@H](C)C(=O)[C@H](CC)C2O[C@]3(C=CC(=O)[C@]4(CC[C@@](C)([C@H]5CC[C@](O)(CC)[C@H](C)O5)O4)O3)[C@H](C)C[C@@H]2C)O1 (stereo partly drawn)	21.6%
COc1ccc(-c2cc(-c3ccccc3)nc(SCCCC(=O)NO)n2)cc1	-16.4% (active)
Cc1[nH]c2ccccc2c1/C=N/Nc1ncnc2sc3c(c12)CCN(CC(=O)OC(C)(C)C)C3	47.2%
O=C1CSC(=S)N1/N=C/c1ccc(Cl)s1	100%
CCCc1cn(CC(=O)Nc2nc3ccccc3s2)nn1	87.6%
CNS(=O)(=O)Oc1ccc(-c2sc3cc(OS(=O)(=O)NC)ccc3c2C(=O)c2ccc(OCCN3CCCCC3)cc2)cc1	59.3%
CC(=O)C1N=NCC1c1ccccc1 (stereo not drawn)	95.4%
CC(C)(C)OC(=O)CN1CCc2c(sc3ncnc(N/N=C/c4ccccc4Br)c23)C1	51.3%
Clc1ccc(C2=NN=C3C(Cc4ccccc4)=Nc4ccccc4N3C2)cc1	55.4%

System: A498 renal
Test: as above
Conditions: 10 µM

SMILES	growth
CCOS(=O)(=O)c1c(C(C)C)cc(C(C)C)cc1C(C)C	117%
CC(C)CCN(CCC(C)C)CC(=O)Nc1ccc(S(=O)(=O)c2ccc(NC(=O)CN(CCC(C)C)CCC(C)C)cc2)cc1	97.1%
COc1cc(Cc2cc(-c3ccccc3)n[nH]c2=O)cc(OC)c1OC	69%
C1CN(CC2CCC(CN3CCOCC3)O2)CCO1 (stereo not drawn)	117%
Cc1cc(=O)n2nnc3cc(Cl)c(Cl)cc3n12	138%
Cc1ccc(/C=C2/C(=O)N(C)c3ccc(S(=O)(=O)Nc4ccc(C(C)(C)C)cc4)cc32)s1	90.8%
CC(=O)[C@H]1CC[C@]2(C)[C@@H]1CC[C@@H]1[C@@]3(C)CC(CCC#N)(CCC#N)C(=O)C(C)(C)[C@@H]3CC[C@]12C	88.9%
Cc1c(Cl)cccc1NC(=O)CN1CCOCC1	101%
CCn1c(SCc2ccc(C)cc2)nnc1-c1nn(-c2ccc(Cl)cc2Cl)c(-c2ccc(Cl)cc2)c1C	18.9%
O=C(Nc1nc(-c2ccccc2)nc2c1sc(=S)n2-c1ccccc1)C(F)(F)F	80.4%
CCCCN(CCCC)C(=O)[C@H](CC)[C@@H]1CC[C@@H](C)[C@@H]([C@H](C)[C@@H](O)[C@@H](C)C(=O)[C@H](CC)C2O[C@]3(C=CC(=O)[C@]4(CC[C@@](C)([C@H]5CC[C@](O)(CC)[C@H](C)O5)O4)O3)[C@H](C)C[C@@H]2C)O1 (stereo partly drawn)	41%
CCN(CC)CCOc1cccc2c1C(=O)c1ccccc1C2=O	87.5%
COc1cc(OC)c2c(=O)c(O)c(-c3ccccc3)oc2c1	69.6%
COc1ccc(-c2cc(-c3ccccc3)nc(SCCCC(=O)NO)n2)cc1	-44.3% (active)
COc1cc(-c2nn(-c3ccc(NC(=O)NCCNS(=O)(=O)c4ccc(F)cc4)cc3)cc2-c2ccncc2)ccc1Cl	-19.1% (active)
O=C(CC(CC(=O)c1ccccc1)c1ccccc1O)c1ccccc1	97.5%

SMILES	growth
CCOC(=O)c1cc(C(=O)c2cc(OC)cc(OC)c2)n2nc(C)ccc12	-1.92% (active)
CCCc1cn(CC(=O)Nc2nc3ccccc3s2)nn1	129%
CC(CN(C)C)Oc1ccc(OC(C)CN(C)C)c2c1C(=O)c1ccccc1C2=O (stereo not drawn)	59.6%
COc1cc(-c2nn(-c3cccc(NC(=O)NCCNC(=O)c4cccc(C(F)(F)F)c4)c3)cc2-c2ccncc2)ccc1Cl	33%
Cc1ccc(NCCNCC(C)(C)O)c2c(=O)c3ccc(Cl)cc3sc12	59%
CN(C)CCOc1ccccc1NC1=C(Cl)C(=O)C(Nc2ccccc2OCCN(C)C)=C(Cl)C1=O	107%
COc1cc(-c2nn(-c3cccc(NC(=O)CCNc4ccc(N5CCOCC5)cc4)c3)cc2-c2ccncc2)ccc1Cl	18.3%
C=CCSC(CC)(CC)C(=O)NC	104%
Cc1c(Cl)cccc1NC(=O)CCCl	108%
CCN(CC)CCOc1cccc2c1C(=O)c1cccc(OCCN(CC)CC)c1C2=O	63%
CC(C)(C)OC(=O)CN1CCc2c(sc3ncnc(N/N=C/c4ccccc4Br)c23)C1	77%
N#CCc1csc(Cc2ccccc2)n1	103%
Clc1ccc(C2=NN=C3C(Cc4ccccc4)=Nc4ccccc4N3C2)cc1	68.5%
CCN(CC)CC(=O)N(CC)c1ccc(C)c(Cl)c1	86.8%
COc1cc(-c2csc(NC(=O)Nc3ccc(Cl)c(C(F)(F)F)c3)n2)cc(OC)c1OC	-15.7% (active)
